Measurements as given in PubChem BioAssay (NCATS).
“And” between values parts separate entries of the source, which are not always exact repeats. Equal entries are not always repeated. Results filed as inconclusive are left out. The source made the active and inactive calls. Unless noted, the call rests on the fitted dose curve.

Assays:
[1] = molecular target: Bile acid receptor (Homo sapiens) (UniProt Q96RI1); assay: qHTS assay for small molecule antagonists of farnesoid X receptor signaling (AID 588526); further: on the % scale 0 is the no-effect control and ±100 the full control effect
Summary of the method: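 Antagonist mode: titrated compounds tested against chenodeoxycholic acid stimulation (normalized to 50 uM CDCA and DMSO) in GeneBLAzer HEK293T cells for 16 h. Beta-lactamase read by CCF4 fluorescence; IC50 from Hill fits.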

[2] = molecular target: Glucocorticoid receptor (Homo sapiens) (UniProt P04150); assay: qHTS assay for small molecule agonists of glucocorticoid receptor signaling (AID 588532; active means well fitted curve in the direction sought with a large enough effect in the signal ratio, with a control signal flat; the % refers to the signal ratio;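 further: 100% = dexamethasone at 0.1 µM and 0% = DMSO only wells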); settings: HeLa MMTV-bla, beta-lactamase ratio, agonist, 18 h; stronger effect = higher value; percent of dexamethasone control, DMSO zero
Summary of the method: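 HeLa GRE-bla reporter cells; 18 h compound exposure at 37 C; 2 h CCF4 loading at room temperature; fluorescence at 460 and 530 nm; EC50 by Hill equation.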

[3] = molecular target: Glucocorticoid receptor (Homo sapiens) (UniProt P04150); assay: qHTS assay for small molecule antagonists of glucocorticoid receptor signaling (AID 588533; active means well fitted inhibition curve with a large enough effect in the signal ratio, with a control signal flat, not every such curve was filed as active; the % refers to the signal ratio;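 further: cells stimulated with 2 nM dexamethasone as agonist; on the % scale 0 is the no-effect control and ±100 the full control effect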)
Summary of the method: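 Antagonist-mode qHTS: compound titrations added to GRE-bla HeLa cells, then dexamethasone 2 nM final; 18 h, 37 C. CCF4 FRET fluorescence normalized to dexamethasone and DMSO; IC50 from Hill fit.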

[4] = qHTS assay for small molecule antagonists of peroxisome proliferator-activated receptor delta signaling (AID 588535; active means well fitted inhibition curve with a large enough effect in the signal ratio, with a control signal flat, not every such curve was filed as active; the % refers to the signal ratio;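 on max response: cells co-treated with a PPAR-delta agonist as stimulator during compound exposure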); settings: HEK293T PPARd-UAS-bla, beta-lactamase FRET ratio, 18 h; 460 nm channel
Summary of the method: (§1)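 Antagonist-mode beta-lactamase reporter (GeneBLAzer PPAR-delta-UAS-bla) in HEK293T cells, 2% charcoal/dextran FBS, 4000 cells/well. Compound titrations, 18 h at 37 C; CCF4 ratio read, IC50 and efficacy from Hill fits.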

[5] = molecular target: Peroxisome proliferator-activated receptor delta (Homo sapiens) (UniProt Q03181); assay: as above
Summary of the method: as §1

[6] = molecular target: Androgen receptor (Homo sapiens) (UniProt P10275); assay: qHTS assay for small molecule agonists of androgen receptor signaling (AID 588515; active means well fitted curve in the direction sought with a large enough effect in the signal ratio, with a control signal flat; the % refers to the signal ratio; further: on the % scale 0 is the no-effect control and ±100 the full control effect); settings: AR-UAS-bla HEK293, beta-lactamase ratio, agonist 16 h; stronger effect = higher value
Summary of the method: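 EC50 and efficacy came from Hill fits of titrations (up to 92 uM) normalized to 30 nM R1881 as 100% and DMSO as 0%. Compound exposure was 16 h at 37 C on AR-UAS-bla HEK293 cells, with a 405/460/530 nm CCF4 fluorescence read.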

[7] = molecular target: Androgen receptor (Homo sapiens) (UniProt P10275); assay: qHTS assay for small molecule antagonists of androgen receptor signaling (AID 588516; active means well fitted curve in the direction sought with a large enough effect in the signal ratio, with a control signal flat, not every such curve was filed as active; the % refers to the signal ratio; further: on the % scale 0 is the no-effect control and ±100 the full control effect)
Summary of the method: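 AR-UAS-bla-GripTite HEK 293 cells (2000/well, 5 h at 37 C) received compound titrations, then R1881 at 10 nM final; after 16 h at 37 C, CCF4 dye 2 h RT, beta-lactamase fluorescence read; IC50 from Hill fits.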

[8] = molecular target: DNA dC->dU-editing enzyme APOBEC-3G (Homo sapiens) (UniProt Q9HC16); assay: qHTS for inhibitors of Vif-A3G interactions: Validation (AID 588379; active means well fitted inhibition curve with a large enough effect; further: 0% is about no effect)
Summary of the method: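 HeLa cells stably expressing Vif and A3G-eYFP, 700 cells/well, incubated overnight at 37 deg C, then exposed to compound overnight at 37 deg C. Inhibition of Vif-mediated degradation read as increased yellow fluorescence (Ex 488/Em 500-530) by laser-scanning cytometry.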

Chain of Peroxisome proliferator-activated receptor delta (Homo sapiens) (Q03181 whole entry, looked up): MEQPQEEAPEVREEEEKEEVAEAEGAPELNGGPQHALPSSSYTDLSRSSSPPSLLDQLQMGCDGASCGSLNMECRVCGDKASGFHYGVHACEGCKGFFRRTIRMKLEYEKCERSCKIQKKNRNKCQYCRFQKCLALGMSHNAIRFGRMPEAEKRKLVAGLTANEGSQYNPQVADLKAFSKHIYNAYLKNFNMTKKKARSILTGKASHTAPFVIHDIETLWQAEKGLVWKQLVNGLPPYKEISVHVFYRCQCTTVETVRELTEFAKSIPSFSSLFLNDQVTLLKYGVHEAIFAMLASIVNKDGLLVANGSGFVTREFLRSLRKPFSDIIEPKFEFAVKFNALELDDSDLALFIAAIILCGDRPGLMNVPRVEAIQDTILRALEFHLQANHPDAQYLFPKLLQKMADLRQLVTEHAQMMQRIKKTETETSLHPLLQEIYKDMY
Chain of Bile acid receptor (Homo sapiens) (Q96RI1 whole entry, looked up): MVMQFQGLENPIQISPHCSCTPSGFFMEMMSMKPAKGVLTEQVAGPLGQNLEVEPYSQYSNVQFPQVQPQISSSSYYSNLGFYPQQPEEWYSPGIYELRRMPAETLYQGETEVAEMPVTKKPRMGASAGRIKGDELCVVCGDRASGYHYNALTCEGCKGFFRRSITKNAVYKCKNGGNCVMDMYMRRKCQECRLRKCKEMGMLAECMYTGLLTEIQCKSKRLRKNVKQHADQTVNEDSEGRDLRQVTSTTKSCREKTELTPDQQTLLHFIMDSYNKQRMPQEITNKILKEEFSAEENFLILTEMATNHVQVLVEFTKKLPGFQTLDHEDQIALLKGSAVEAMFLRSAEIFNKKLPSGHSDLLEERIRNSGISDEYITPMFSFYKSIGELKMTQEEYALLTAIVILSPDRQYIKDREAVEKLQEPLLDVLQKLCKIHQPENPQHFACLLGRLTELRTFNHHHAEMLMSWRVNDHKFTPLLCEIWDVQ
Chain of Glucocorticoid receptor (Homo sapiens) (P04150 whole entry, looked up): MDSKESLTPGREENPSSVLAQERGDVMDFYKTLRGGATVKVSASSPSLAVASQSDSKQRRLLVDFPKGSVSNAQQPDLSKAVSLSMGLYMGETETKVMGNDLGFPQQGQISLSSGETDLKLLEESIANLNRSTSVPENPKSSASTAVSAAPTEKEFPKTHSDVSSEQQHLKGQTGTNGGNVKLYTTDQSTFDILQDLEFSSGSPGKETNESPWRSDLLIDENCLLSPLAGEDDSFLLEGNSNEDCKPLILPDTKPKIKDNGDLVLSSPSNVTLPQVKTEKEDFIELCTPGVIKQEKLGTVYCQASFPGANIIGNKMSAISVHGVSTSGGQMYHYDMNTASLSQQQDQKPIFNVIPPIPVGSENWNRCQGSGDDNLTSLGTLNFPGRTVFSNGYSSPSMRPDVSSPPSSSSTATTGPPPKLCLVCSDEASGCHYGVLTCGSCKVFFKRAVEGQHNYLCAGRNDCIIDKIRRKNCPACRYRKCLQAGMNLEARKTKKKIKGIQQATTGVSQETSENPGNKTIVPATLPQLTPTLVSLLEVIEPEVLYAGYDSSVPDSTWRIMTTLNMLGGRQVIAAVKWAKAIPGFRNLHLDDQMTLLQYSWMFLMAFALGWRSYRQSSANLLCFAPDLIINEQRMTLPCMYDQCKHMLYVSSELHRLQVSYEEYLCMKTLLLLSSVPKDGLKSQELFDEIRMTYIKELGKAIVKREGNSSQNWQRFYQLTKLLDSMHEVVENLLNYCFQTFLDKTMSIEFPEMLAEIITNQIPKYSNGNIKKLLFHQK
Chain of Androgen receptor (Homo sapiens) (P10275 whole entry, looked up): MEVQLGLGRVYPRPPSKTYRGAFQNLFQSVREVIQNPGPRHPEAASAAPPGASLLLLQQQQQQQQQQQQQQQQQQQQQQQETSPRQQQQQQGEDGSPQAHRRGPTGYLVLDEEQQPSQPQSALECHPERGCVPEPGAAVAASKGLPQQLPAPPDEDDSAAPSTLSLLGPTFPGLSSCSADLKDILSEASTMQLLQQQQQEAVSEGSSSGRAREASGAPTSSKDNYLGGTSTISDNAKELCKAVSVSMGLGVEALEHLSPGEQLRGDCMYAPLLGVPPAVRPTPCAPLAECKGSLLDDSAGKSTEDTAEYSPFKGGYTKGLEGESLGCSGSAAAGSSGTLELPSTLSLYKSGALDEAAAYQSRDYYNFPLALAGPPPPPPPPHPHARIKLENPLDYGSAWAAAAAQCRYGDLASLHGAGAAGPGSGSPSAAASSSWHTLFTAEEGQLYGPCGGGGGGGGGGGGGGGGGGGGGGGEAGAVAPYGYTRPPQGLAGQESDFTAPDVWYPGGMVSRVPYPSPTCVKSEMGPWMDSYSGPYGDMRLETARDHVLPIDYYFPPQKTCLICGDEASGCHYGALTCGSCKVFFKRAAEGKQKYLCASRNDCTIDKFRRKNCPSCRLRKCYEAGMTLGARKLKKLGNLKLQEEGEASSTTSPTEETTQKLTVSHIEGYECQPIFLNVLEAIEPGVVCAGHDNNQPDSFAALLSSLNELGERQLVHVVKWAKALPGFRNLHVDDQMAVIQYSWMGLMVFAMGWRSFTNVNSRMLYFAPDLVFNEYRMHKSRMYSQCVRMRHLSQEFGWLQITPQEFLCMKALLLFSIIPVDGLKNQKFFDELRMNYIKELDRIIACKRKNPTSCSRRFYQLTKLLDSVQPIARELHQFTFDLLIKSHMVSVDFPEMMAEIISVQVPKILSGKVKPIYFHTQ
Chain of DNA dC->dU-editing enzyme APOBEC-3G (Homo sapiens) (Q9HC16 whole entry, looked up): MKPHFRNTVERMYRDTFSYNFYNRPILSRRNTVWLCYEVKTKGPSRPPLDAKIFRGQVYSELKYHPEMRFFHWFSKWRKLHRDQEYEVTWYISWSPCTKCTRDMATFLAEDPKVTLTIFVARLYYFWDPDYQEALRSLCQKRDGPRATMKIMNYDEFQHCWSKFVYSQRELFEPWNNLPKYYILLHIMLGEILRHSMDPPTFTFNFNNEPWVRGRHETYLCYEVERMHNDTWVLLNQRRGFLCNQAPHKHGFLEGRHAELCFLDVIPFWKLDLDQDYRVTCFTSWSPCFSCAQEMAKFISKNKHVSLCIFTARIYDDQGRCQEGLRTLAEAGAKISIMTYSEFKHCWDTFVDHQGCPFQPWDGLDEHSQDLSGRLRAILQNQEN

## CC(C)(C)c1ccc(O)c(O)c1
[1]
  outcome: inactive
[2]
  activation: 27.4% (inactive) and -11.3% (inactive)
[3]
  outcome: inactive
[4]
  max response: -11.7% and -3.04%
[5]
  outcome: inactive

## Cc1ccc(O)cc1
[1]
  outcome: inactive
[2]
  activation: -6.73% (inactive)
[4]
  max response: -30.2%
[5]
  outcome: inactive

## OCc1c[nH]c2ccccc12
[6]
  activation: -13.7% (inactive)
[7]
  outcome: inactive
[1]
  outcome: inactive

## CCCCC(CC)COC(=O)c1ccccc1C(=O)O (configuration not stated)
[3]
  outcome: inactive
[4]
  max response: -31.8%
[5]
  outcome: inactive

## Brc1ccccc1-c1ccccc1
[2]
  activation: 8.87% (inactive)

## COc1ccccc1N1CCN(CCN2C(=O)CC3(CCCC3)CC2=O)CC1
[8]
  outcome: inactive
